# Assay results from the supplement of paper PMC11417369.
# ± gives the standard deviation of the averaged measurements. Whole data set: some 25,000 sequences, median “ln(normalized median fluorescence intensity)” near 7.9, cut for the highest 2% near 11. This excerpt belongs to a sample that is enriched for the highest values.
# Test system: PfAP2-I AP2 domain 3 (GST-tagged)
# Assay: gcPBM binding intensity (ln(normalized median fluorescence intensity)); higher = stronger DNA binding
# Procedure, shortened: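 GST-tagged P. falciparum DNA-binding domains, expressed in E. coli (about 25 μg on average), were applied for 1 h to an Agilent 4 × 180k array of primer-extended double-stranded 36-bp intergenic genomic probes plus negative controls. The binding buffer was 1× PBS with 1% milk, 0.2 mg/ml BSA, 0.5% salmon testes DNA and 0.03% Triton X-100. Bound protein was detected with Alexa488 anti-GST antibody and scanned at 488 nm. Binding intensity is the highest Masliner-normalised natural-log median intensity across replicate spots of either probe orientation.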
row,Sequence,gcPBM binding intensity (ln)
1,TATAATGTATGTAGTGCACACCTCTATAATATATTA [CACACA_site8560],10.9 ± 0.64
2,AAATATTACATTTGTTAAATAATATGTTATACATAA [XGTACX_negctrl_site484],7.32 ± 0.54
3,TCATAAACATTATGCACACAAAAATAAAAAAAAATA [CACACA_site1115],9.8 ± 0.56
4,GATATATAATATAATACACACATTTTATGAATGTAA [CACACA_site24],7.66 ± 0.32
5,TTATGAAAAAAATACTGTACACAATATGACGAAAGT [XGTACX_site2283],8.46 ± 0.42
6,ATTTCTCAATCGTAATGTACAAAAAAAAGGGAAAAG [XGTACX_site2781],7.9 ± 0.58
7,TACCTTTTTTGTTTTATGCACACCATATAACCAAGG [CACACA_site30],10.3 ± 0.33
8,GAATAAAAAAAAAAAAAAATTTATTTTATAATAAAA [CACACA_negctrl_site1514],7.24 ± 0.49
9,AACTAATAGTATATTACATGCAAAAGTAAAAGTAAA [TGCATGCA_site411],8.02 ± 0.78
10,TATGTATATATTTACGCATGCTACTCTATTTTGAGA [TGCATGCA_site990],7.64 ± 0.48
11,TCACCATATAAACGTGCACACTACAAAAATATATAA [CACACA_site5413],11 ± 0.24
12,AGAATAATAAAATGGGTGCAATAGTTTTTTTTTTTT [GTGCAC_site9823],11.2 ± 0.44
13,TGTTATTAAAATATAGTGCATAATTAACCATTATAA [GTGCAC_site9594],10.8 ± 0.65
14,TTGTATACATAAAATGGTACAGAATATATAATTCTA [XGTACX_site7236],7.45 ± 0.61
15,TCGAACATTAACATAACACACATATATATATATATA [CACACA_site2900],9.27 ± 0.29
16,ATAAAACGTACAATGGTGCATATAAATAATATATAT [GTGCAC_site9960],11 ± 0.52
17,CATATTGGTATGCTCATGCACTTTTATTTTGTTATT [GTGCAC_site9553],8.52 ± 0.53
18,AAAATAGCTGTATAGAGTACATATAAATAATGTTGT [XGTACX_site5692],7.57 ± 0.58
19,ACTCTCTTATATTAAACACACATATTTATAGGTATA [CACACA_site7302],8.07 ± 0.45
20,ATATATAATTCCCAAGTGCATTTATTTTAATTATTA,10.2 ± 0.12
21,CATATATAAAATATATGTACTTATAGAACATAATTT [XGTACX_site1936],7.3 ± 0.35
22,AAAGCACCCATGCACACACACAAAGGAAAAGAAAAA [CACACA_site6249],8.32 ± 0.38
23,GATTAACAACATATTAGTACATATATTATATATATA [XGTACX_site7646],8.61 ± 0.23

row,Sequence,gcPBM binding intensity (ln)
1,TACATTTTACTTGTTACACACATATAAAATTAACCA [CACACA_site2922],7.82 ± 0.5
2,AAGATATCTAAGGAAATTAAACTACCAAAATATATA [TGCATGCA_negctrl_site338],7.39 ± 0.59
3,AAAAAATAGAATATAAAAATAAAGGAATTAAATTAA [XGTACX_negctrl_site420],7.33 ± 0.75
4,ATAATAATATTATTTTGTACATATGTGCTTATTTAT [XGTACX_site5540],8.375 ± 0.035
5,AAAACACAATTTATTACACACATATATTATAGATTA [CACACA_site6780],7.61 ± 0.68
6,AGACATAAGATAATTACACACAATACATCCCTATAT [CACACA_site2227],7.76 ± 0.57
7,TTTTTTTTTTTTGGTGCATGCACATTTTGTTTTTTT [TGCATGCA_site570],9.85 ± 0.014
8,AATGAATATAGTACTGAATGTAATTTAAGGTTTTCC [CACACA_negctrl_site1548],7.53 ± 0.68
9,TAAATTAATACCTATGCACACATTTTTTTTTTTAAA [CACACA_site1238],8.32 ± 0.47
10,TTTCTTTTTAAATAGGTGCATATTTTTATAAATATA,9.95 ± 0.42
11,TAAATTTTTTTTTTTTGTACACAAAAATATAATATT [XGTACX_site8151],7.61 ± 0.31
12,CACATACACATACAAACACACATTATGTATATATAT [CACACA_site1599],8.16 ± 0.84
13,ATGATATGCAATTTAGTGCATAACAAAATTGGTATA,10.9 ± 0.49
14,GGTCTTCTTAATATACTGCACTGTATACGTATATAA,11 ± 0.61
15,GACATATTCCCCCCCACACACACACCCACATACATA [CACACA_site2302],10.8 ± 0.26
16,ATAAATAATTATATATGTACACATTATGAATGGATA [XGTACX_site8336],7.78 ± 0.4
17,TTTTTGTGCATTGATTGTACTTTCTAGGATTATTAA [XGTACX_site7070],10.16 ± 0.049
18,ACAAAAATAAGCAAATGTACATATGTATAATATATT [XGTACX_site2492],7.77 ± 0.58
19,GAAATAATTTCATATACACACATATACATACATACA [CACACA_site1358],8.44 ± 0.72
20,TATATATATATGTGCACACATAAAGATATTATTTTT [CACACA_site3733],10.2 ± 0.042
21,ATTATTCATTTATGTAGTACATTTTAATACATTTAA [XGTACX_site3599],7.75 ± 0.6
22,TTTTTTTTCTTTTTTTGTACATAATAATATATAAAT [XGTACX_site6778],7.68 ± 0.35
23,TATTCGTGCAATAATGGTACACTTATAAATTATTCA [XGTACX_site1430],10.7 ± 0.71

row,Sequence,gcPBM binding intensity (ln)
1,CTTATTTTGTTATAAGTGCATTTTTTAAAATTTCTT,9.05 ± 0.42
2,AAAAATACAATTTTCTTGCACTTTGTTGCATTGTAA,9.79 ± 0.32
3,ATATATTTATAATAGGTGCATATGTTTTATTTTTCC [GTGCAC_site9849],10.1 ± 0.5
4,AAGTAATTTGTTGACACACACACACGCATACCTATA [CACACA_site7140],8.07 ± 0.65
5,AATAATGAAACAGGAAAAAAATATTGTTAAAATGTA [XGTACX_negctrl_site400],7.95 ± 0.78
6,ATAACAAAATGAAGAGTGCATTACCAAGTGGGTAAA [GTGCAC_site9450],10.93 ± 0.014
7,ATATAATTAAAAACATGTACATATATATATATATAT [XGTACX_site2882],9.27 ± 0.2
8,TTTTTGTTATTATGTGTGCACATATATATATATATA,10.3 ± 0.31
9,GTGGTTATATATTAAGTGCATATTATAATTTTAAAC,9.56 ± 0.14
10,AAATGTTATAACTCTTGAAAAAACAAAATATCATCA [CACACA_negctrl_site1156],7.57 ± 0.49
11,TATATACGCAAACACACACACACATACACCCACATA [CACACA_site1724],8.09 ± 0.31
12,CAAACCCACCAACACACACACACAAAAATGATTAAA [CACACA_site2432],8.03 ± 0.23
13,CCCATGCATTTTTGCACACACATATATTTATAAATA [CACACA_site6785],9.75 ± 0.17
14,ATTTATATGCACCATTGTACGTTTTATAAAGTTTGG [XGTACX_site3755],11.6 ± 0.83
15,ATTTAATATCACAATATATTTTTTACCCTTATCAGC [CACACA_negctrl_site491],7.59 ± 0.76
16,ATATATTATATTTAAGTGCATTAATTAAAATGCTTA [GTGCAC_site9403],11.1 ± 0.73
17,TGCAAAAAATTCCACACACACACACGCATATAAATA [CACACA_site6696],7.95 ± 0.38
18,AAAAAAAATATACATACATGCATACATAAGTTTCTA [TGCATGCA_site998],7.55 ± 0.73
19,TATCTTCAAGTATGTACACACTATATATAATAAAAT [CACACA_site5368],8.11 ± 0.13
20,TTGTTCTTTTGAAAGGTGCAAAAGAAAAATAATTAA,11.1 ± 0.54
21,AATTTAAAGTTTTTTTTTTTTTTTTTTTTTTTTTTG [CACACA_negctrl_site1082],7.39 ± 0.31
22,AAATAACCCACGTGCATGCACTTCAATAACTGAACT,11.3 ± 0.14
23,TTTATTTTTATTTTTGTGCACGGGATTAAATAAAAG [GTGCAC_site9842],11.22 ± 0.092

row,Sequence,gcPBM binding intensity (ln)
1,AAAATCAAGTAGTATAAAGTAAGTATCATAAAAATA [CACACA_negctrl_site1554],7.63 ± 0.59
2,TTTCTAGTTACAAGAGTGCATAATATATAAAAATAA [GTGCAC_site9874],10.9 ± 0.56
3,TATATATATTTTTGTGTGCACTATAATATGAAAATA,11.4 ± 0.45
4,TGCTTATATATACGTGCACACATATATATAAGATAT [CACACA_site8516],10.9 ± 0.11
5,ATTAAAAGTTTATACAAATAAAAAACAAAACAAAAA [CACACA_negctrl_site1030],7.7 ± 0.55
6,ATGTTAATTAATGAGGTGCATTGAATATTTCAATAA,10.9 ± 0.73
7,TATATTAATAAAGGTACTACACGGAAATGGAAATAT [XGTACX_site7760],8.58 ± 0.67
8,GCACAAATATATATATATATATATATATATATATAT [GTGCAC_negctrl_site661],9.07 ± 0.54
9,TATGTATTTTTATGCACACATGCGTGGCTTATATAA [CACACA_site387],10.9 ± 0.13
10,AATATATTGCACCATTGGACCTGAATAATTCTTCCA [CACACA_negctrl_site1071],11.8 ± 0.81
11,AGGTAAAAATGGTAAGTGCATTAATGATAAAAAATG,11.1 ± 0.18
12,TAAATCACAAAATTATGTACTAAGAAGGAGCAACAT [XGTACX_site6742],8.05 ± 0.45
13,ATAATAAAATAAATCACACATAATATAATGTAATAT [CACACA_site6144],7.54 ± 0.54
14,TTCTTTATATACAAACCAAAATATTATGTATAATAA [CACACA_negctrl_site15],7.62 ± 0.33
15,TATATATATATATATGTGCACATTTTATTAAAATGT,9.87 ± 0.15
16,ATATATTTTTAAAAAAATTAAGAATTTTACATCTCC [CACACA_negctrl_site1450],7.59 ± 0.65
17,TATATAAATTTAATAACACACATATAAAAATGAATT [CACACA_site2366],7.61 ± 0.55
18,ATTAGTAAATTTATATGTACACATTGTTATTTTATA [XGTACX_site1177],8.13 ± 0.23
19,GGTTACATTTTATTTTGTACATAAAAATTTTTATTT [XGTACX_site218],8.15 ± 0.53
20,TATATAATAAGAAAATATGTGCGTAGTTCAGCAAAA [XGTACX_negctrl_site304],8.26 ± 0.74
21,AAAAAAAAACACGCATGTACATAAAAATAATCATAC [XGTACX_site1086],7.96 ± 0.57
22,TATATATTTGTTCACACACACACAAAAAAAAAAAAA [CACACA_site2475],8.08 ± 0.52
23,AGACCTTTAATTTGTGTGCACATAATTAGTGTACAT [GTGCAC_site9434],9.96 ± 0.16
